# The supplement of paper PMC10037445
# Values joined by “and” are separate entries in the source; they are usually repeats but may differ in a detail not shown here. Equal entries are not always repeated. In all, about 2,900 compounds were measured (“NF-kB SEAP reporter activity, fold change vs agonist alone”: median about 0.99, highest 2% from about 2.6 on). This is one part of a sample in which the highest values are shown more often than they occur.
# Experiments:
# RAW-Dual [1] = test: NF-kB SEAP reporter activity, fold change vs agonist alone; cytotoxicity flag (confluency mask): not cytotoxic; higher = enhanced NF-kB activity
# How it was run: (§1)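 Cytotoxic wells were those whose IncuCyte confluency was below 70% of agonist controls in both mask sets. The cells were RAW-Dual macrophages at 50,000 cells/well in DMEM on 384-well plates, dosed with 50 nL of library stock by pin tool, stimulated with a PRR agonist 1 h later, and kept at 37 °C, 5% CO2 for 20 hours. IRF and NF-κB reporter activity, as fold change over agonist-alone wells, came from supernatant read by QuantiLuc luminescence and QuantiBlue absorbance, respectively.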
# RAW-Dual [2] = test: NF-kB SEAP reporter activity, fold change vs agonist alone; higher = enhanced NF-kB activity; conditions: library stock concentration (final ~1000-fold dilution): 10 mM
# How it was run: as §1
# RAW-Dual [3] = test: NF-kB SEAP reporter activity, fold change vs agonist alone; cytotoxicity flag (confluency mask): cytotoxic (confluency <70% of control); higher = enhanced NF-kB activity
# How it was run: as §1
# [4] = agonist: ODN 1826 (TLR9) 0.5 ug/mL
# [5] = agonist: Pam2CSK4 (TLR2/6) 0.1 ug/mL
# [6] = agonist: Pam3CSK4 (TLR2/1) 0.1 ug/mL
# [7] = cytotoxicity flag (confluency mask): not cytotoxic, agonist: Imiquimod (TLR7) […]
# [8] = cytotoxicity flag (confluency mask): not cytotoxic, agonist: MPLA (TLR4) […]
# [9] = cytotoxicity flag (confluency mask): cytotoxic (confluency <70% of control), agonist: Imiquimod (TLR7) […]
# [10] = cytotoxicity flag (confluency mask): cytotoxic (confluency <70% of control), agonist: MPLA (TLR4) […]
smiles,measurement,setting,value
COc1ccc2c(c1O)-c1c(O)c(OC)cc3c1C(C2)[N+](C)(C)CC3 (centres undefined) (library stock concentration (final ~1000-fold dilution): 10 mM),NF-kB SEAP reporter activity,RAW-Dual [1]; agonist: LPS (TLR4) 0.1 ug/mL,1.1 and 1.18
same,NF-kB SEAP reporter activity,RAW-Dual [1]; [4],0.935 and 1.11
same,NF-kB SEAP reporter activity,RAW-Dual [1]; [5],1.01 and 1.08
same,NF-kB SEAP reporter activity,RAW-Dual [1]; [6],0.967 and 1.08
CC(C)(NS(=O)(=O)c1ccc2c(Cl)cnc(NC(=N)N)c2c1)C(=O)O.Cl,NF-kB SEAP reporter activity,RAW-Dual [2]; [7],0.99
same,NF-kB SEAP reporter activity,RAW-Dual [2]; [8],0.923
CC(C)(NS(=O)(=O)c1ccc2c(Cl)cnc(NC(=N)N)c2c1)C(=O)O.Cl (library stock concentration (final ~1000-fold dilution): 10 mM),NF-kB SEAP reporter activity,RAW-Dual [1]; agonist: LPS (TLR4) 0.1 ug/mL,1.1
same,NF-kB SEAP reporter activity,RAW-Dual [1]; [4],1.01
same,NF-kB SEAP reporter activity,RAW-Dual [1]; [5],0.913
same,NF-kB SEAP reporter activity,RAW-Dual [1]; [6],0.764
Cl.Nc1ncccc1-c1nc2ccc(-c3ccccc3)nc2n1-c1ccc(C2(N)CCC2)cc1,NF-kB SEAP reporter activity,RAW-Dual [2]; [9],1.7
same,NF-kB SEAP reporter activity,RAW-Dual [2]; [10],1.8
Cl.Nc1ncccc1-c1nc2ccc(-c3ccccc3)nc2n1-c1ccc(C2(N)CCC2)cc1 (library stock concentration (final ~1000-fold dilution): 10 mM),NF-kB SEAP reporter activity,RAW-Dual [3]; agonist: LPS (TLR4) 0.1 ug/mL,0.954
same,NF-kB SEAP reporter activity,RAW-Dual [3]; [4],0.218
same,NF-kB SEAP reporter activity,RAW-Dual [3]; [5],0.921
same,NF-kB SEAP reporter activity,RAW-Dual [3]; [6],1.38
COc1cc2c(cc1OC)C1CC(OC(=O)C(N)C(C)C)C(CC(C)C)CN1CC2.Cc1ccc(S(=O)(=O)O)cc1.Cc1ccc(S(=O)(=O)O)cc1 (centres undefined),NF-kB SEAP reporter activity,RAW-Dual [2]; [7],1.07
same,NF-kB SEAP reporter activity,RAW-Dual [2]; [8],1.11
COc1cc2c(cc1OC)C1CC(OC(=O)C(N)C(C)C)C(CC(C)C)CN1CC2.Cc1ccc(S(=O)(=O)O)cc1.Cc1ccc(S(=O)(=O)O)cc1 (centres undefined) (library stock concentration (final ~1000-fold dilution): 10 mM),NF-kB SEAP reporter activity,RAW-Dual [1]; agonist: LPS (TLR4) 0.1 ug/mL,1.11
same,NF-kB SEAP reporter activity,RAW-Dual [1]; [4],0.207
same,NF-kB SEAP reporter activity,RAW-Dual [1]; [5],0.856
same,NF-kB SEAP reporter activity,RAW-Dual [1]; [6],0.889
CC1CCN(C(=O)CC#N)CC1N(C)c1ncnc2[nH]ccc12 (centres undefined),NF-kB SEAP reporter activity,RAW-Dual [2]; [7],1.31
same,NF-kB SEAP reporter activity,RAW-Dual [2]; [8],1.05
CC1CCN(C(=O)CC#N)CC1N(C)c1ncnc2[nH]ccc12 (centres undefined) (library stock concentration (final ~1000-fold dilution): 10 mM),NF-kB SEAP reporter activity,RAW-Dual [1]; agonist: LPS (TLR4) 0.1 ug/mL,0.799
same,NF-kB SEAP reporter activity,RAW-Dual [1]; [4],1.27
same,NF-kB SEAP reporter activity,RAW-Dual [1]; [5],1.33
same,NF-kB SEAP reporter activity,RAW-Dual [1]; [6],1.51
CC(=O)OC1CCC2(C)C(=CCC3C2CCC2(C)C(c4cccnc4)=CCC32)C1 (centres undefined) (library stock concentration (final ~1000-fold dilution): 10 mM),NF-kB SEAP reporter activity,RAW-Dual [1]; agonist: LPS (TLR4) 0.1 ug/mL,0.898
same,NF-kB SEAP reporter activity,RAW-Dual [1]; [4],1.06
same,NF-kB SEAP reporter activity,RAW-Dual [1]; [5],0.97
same,NF-kB SEAP reporter activity,RAW-Dual [1]; [6],1.97
CC(=O)OC1CCC2(C)C(=CCC3C2CCC2(C)C(c4cccnc4)=CCC32)C1 (centres undefined),NF-kB SEAP reporter activity,RAW-Dual [2]; [7],1.12
same,NF-kB SEAP reporter activity,RAW-Dual [2]; [8],1.05
COc1cc2oc(=O)ccc2c(OC)c1CC(O)C(C)(C)O (centres undefined) (library stock concentration (final ~1000-fold dilution): 10 mM),NF-kB SEAP reporter activity,RAW-Dual [1]; agonist: LPS (TLR4) 0.1 ug/mL,1.11
same,NF-kB SEAP reporter activity,RAW-Dual [1]; [4],0.972
same,NF-kB SEAP reporter activity,RAW-Dual [1]; [5],1.08
same,NF-kB SEAP reporter activity,RAW-Dual [1]; [6],1.38
COc1cc2oc(=O)ccc2c(OC)c1CC(O)C(C)(C)O (centres undefined),NF-kB SEAP reporter activity,RAW-Dual [2]; [7],0.936
same,NF-kB SEAP reporter activity,RAW-Dual [2]; [8],0.984
CC(C)(C)c1nc(-c2cccc(NS(=O)(=O)c3c(F)cccc3F)c2F)c(-c2ccnc(N)n2)s1.CS(=O)(=O)O,NF-kB SEAP reporter activity,RAW-Dual [2]; [8],1.93
CC(C)(C)c1nc(-c2cccc(NS(=O)(=O)c3c(F)cccc3F)c2F)c(-c2ccnc(N)n2)s1,NF-kB SEAP reporter activity,RAW-Dual [2]; [9],2.07
same,NF-kB SEAP reporter activity,RAW-Dual [2]; [10],1.89
CC(C)(C)c1nc(-c2cccc(NS(=O)(=O)c3c(F)cccc3F)c2F)c(-c2ccnc(N)n2)s1 (library stock concentration (final ~1000-fold dilution): 10 mM),NF-kB SEAP reporter activity,RAW-Dual [3]; agonist: LPS (TLR4) 0.1 ug/mL,3.02
same,NF-kB SEAP reporter activity,RAW-Dual [3]; [4],3.35
same,NF-kB SEAP reporter activity,RAW-Dual [3]; [5],2
same,NF-kB SEAP reporter activity,RAW-Dual [3]; [6],1.57
CC(C)(C)c1nc(-c2cccc(NS(=O)(=O)c3c(F)cccc3F)c2F)c(-c2ccnc(N)n2)s1.CS(=O)(=O)O (library stock concentration (final ~1000-fold dilution): 10 mM),NF-kB SEAP reporter activity,RAW-Dual [1]; agonist: LPS (TLR4) 0.1 ug/mL,3.17
same,NF-kB SEAP reporter activity,RAW-Dual [1]; [4],3.05
same,NF-kB SEAP reporter activity,RAW-Dual [1]; [5],2.08
same,NF-kB SEAP reporter activity,RAW-Dual [1]; [6],1.78
CC(C)c1c(-c2ccccc2)[nH]c2c(C#N)cnn2c1=O.Cl (library stock concentration (final ~1000-fold dilution): 10 mM),NF-kB SEAP reporter activity,RAW-Dual [1]; agonist: LPS (TLR4) 0.1 ug/mL,0.8
same,NF-kB SEAP reporter activity,RAW-Dual [1]; [4],0.816
same,NF-kB SEAP reporter activity,RAW-Dual [1]; [5],0.507
same,NF-kB SEAP reporter activity,RAW-Dual [1]; [6],0.52
CC(C)c1c(-c2ccccc2)[nH]c2c(C#N)cnn2c1=O.Cl,NF-kB SEAP reporter activity,RAW-Dual [2]; [7],0.757
same,NF-kB SEAP reporter activity,RAW-Dual [2]; [8],0.99
CN1CCN(C(c2ccccc2)c2ccccc2)CC1.Cl.Cl (library stock concentration (final ~1000-fold dilution): 10 mM),NF-kB SEAP reporter activity,RAW-Dual [1]; agonist: LPS (TLR4) 0.1 ug/mL,1.15
same,NF-kB SEAP reporter activity,RAW-Dual [1]; [4],0.595
same,NF-kB SEAP reporter activity,RAW-Dual [1]; [5],1.04
same,NF-kB SEAP reporter activity,RAW-Dual [1]; [6],1.02
CN1CCN(C(c2ccccc2)c2ccccc2)CC1.Cl.Cl,NF-kB SEAP reporter activity,RAW-Dual [2]; [7],0.9
same,NF-kB SEAP reporter activity,RAW-Dual [2]; [8],0.897
O.S=c1nc[nH]c2nc[nH]c12 (library stock concentration (final ~1000-fold dilution): 10 mM),NF-kB SEAP reporter activity,RAW-Dual [1]; agonist: LPS (TLR4) 0.1 ug/mL,1.05
same,NF-kB SEAP reporter activity,RAW-Dual [1]; [4],0.808
same,NF-kB SEAP reporter activity,RAW-Dual [1]; [5],0.594
same,NF-kB SEAP reporter activity,RAW-Dual [1]; [6],0.684
O.S=c1nc[nH]c2nc[nH]c12,NF-kB SEAP reporter activity,RAW-Dual [2]; [7],0.752
same,NF-kB SEAP reporter activity,RAW-Dual [2]; [8],0.963
COc1ccc(-c2oc3c(CC=C(C)C)c(OC4OC(CO)C(O)C(O)C4O)cc(O)c3c(=O)c2OC2OC(C)C(O)C(O)C2O)cc1 (centres undefined) (library stock concentration (final ~1000-fold dilution): 10 mM),NF-kB SEAP reporter activity,RAW-Dual [1]; agonist: LPS (TLR4) 0.1 ug/mL,1.57
same,NF-kB SEAP reporter activity,RAW-Dual [1]; [4],0.992
same,NF-kB SEAP reporter activity,RAW-Dual [1]; [5],1.14
same,NF-kB SEAP reporter activity,RAW-Dual [1]; [6],1.28
COc1ccc(-c2oc3c(CC=C(C)C)c(OC4OC(CO)C(O)C(O)C4O)cc(O)c3c(=O)c2OC2OC(C)C(O)C(O)C2O)cc1 (centres undefined),NF-kB SEAP reporter activity,RAW-Dual [2]; [7],0.89
same,NF-kB SEAP reporter activity,RAW-Dual [2]; [8],1.13
C=C1CCCC2(C)C=C3OC(=O)C(C)=C3CC12 (centres undefined) (library stock concentration (final ~1000-fold dilution): 10 mM),NF-kB SEAP reporter activity,RAW-Dual [1]; agonist: LPS (TLR4) 0.1 ug/mL,1
same,NF-kB SEAP reporter activity,RAW-Dual [1]; [4],1.06
same,NF-kB SEAP reporter activity,RAW-Dual [1]; [5],1.52
same,NF-kB SEAP reporter activity,RAW-Dual [1]; [6],1.49
C=C1CCCC2(C)C=C3OC(=O)C(C)=C3CC12 (centres undefined),NF-kB SEAP reporter activity,RAW-Dual [2]; [7],0.726
same,NF-kB SEAP reporter activity,RAW-Dual [2]; [8],1.14
O=c1cc(-c2ccc(O)c(O)c2O)oc2ccccc12 (library stock concentration (final ~1000-fold dilution): 10 mM),NF-kB SEAP reporter activity,RAW-Dual [1]; agonist: LPS (TLR4) 0.1 ug/mL,1.08
same,NF-kB SEAP reporter activity,RAW-Dual [1]; [4],0.88
same,NF-kB SEAP reporter activity,RAW-Dual [1]; [5],0.927
same,NF-kB SEAP reporter activity,RAW-Dual [1]; [6],0.532
O=c1cc(-c2ccc(O)c(O)c2O)oc2ccccc12,NF-kB SEAP reporter activity,RAW-Dual [2]; [7],0.689
same,NF-kB SEAP reporter activity,RAW-Dual [2]; [8],1.05
CCOC(=O)C(CCc1ccccc1)NC(C)C(=O)N1C(C(=O)O)CC2CCCCC21 (centres undefined),NF-kB SEAP reporter activity,RAW-Dual [2]; [7],0.911
same,NF-kB SEAP reporter activity,RAW-Dual [2]; [8],1.04
CCOC(=O)C(CCc1ccccc1)NC(C)C(=O)N1C(C(=O)O)CC2CCCCC21 (centres undefined) (library stock concentration (final ~1000-fold dilution): 10 mM),NF-kB SEAP reporter activity,RAW-Dual [1]; agonist: LPS (TLR4) 0.1 ug/mL,1.25
same,NF-kB SEAP reporter activity,RAW-Dual [1]; [4],1
same,NF-kB SEAP reporter activity,RAW-Dual [1]; [5],1.01
same,NF-kB SEAP reporter activity,RAW-Dual [1]; [6],0.933
CCCCCCCCCCCCCCCC(=O)OC1C(SC)OC(C(NC(=O)C2CC(CCC)CN2C)C(C)Cl)C(O)C1O.Cl (centres undefined) (library stock concentration (final ~1000-fold dilution): 10 mM),NF-kB SEAP reporter activity,RAW-Dual [1]; agonist: LPS (TLR4) 0.1 ug/mL,0.968
same,NF-kB SEAP reporter activity,RAW-Dual [1]; [4],1.08
same,NF-kB SEAP reporter activity,RAW-Dual [1]; [5],0.877
same,NF-kB SEAP reporter activity,RAW-Dual [1]; [6],0.713
CCCCCCCCCCCCCCCC(=O)OC1C(SC)OC(C(NC(=O)C2CC(CCC)CN2C)C(C)Cl)C(O)C1O.Cl (centres undefined),NF-kB SEAP reporter activity,RAW-Dual [2]; [7],1.2
same,NF-kB SEAP reporter activity,RAW-Dual [2]; [8],0.983
